Assay [1] in a line: Nuclear factor erythroid 2-related factor 2/antioxidant responsive element (Nrf2/ARE) small molecule agonists: qHTS cell viability counter screen in human keratinocytes (AID 1919968; active = well fitted curve in the direction sought with a large enough effect in the repeat runs; an effect the other way counts as inactive or inconclusive; note: nearly all actives have a fitted effect of over 55% in size; note: potency is the fitted concentration of half-maximal effect). In short, it runs like this:
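Fluorescence read-out from CellTiter-Fluor after 1 h at 37 C. Wells held HaCaT-derived ARE-luciferase reporter cells (1,500/well) treated 23 h with DMSO-dissolved compounds. Run in the same wells as the luciferase agonist read.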
In general terms: In qHTS, concentration-response curves come from the screen itself.

Assay [2] is described as follows: Nuclear factor erythroid 2-related factor 2/antioxidant responsive element (Nrf2/ARE) small molecule agonists: luciferase reporter gene qHTS assay in human keratinocytes (AID 1919969; note: nearly all actives have a fitted effect of over 35% in size; note: potency is the fitted concentration of half-maximal effect). (In general: In a reporter assay the amount or activity of a reporter protein is the signal.)
In assay [3] the target is Gonadotropin-releasing hormone receptor (Homo sapiens) (UniProt P30968). In words: Human gonadotropin-releasing hormone receptor (GnRHR) small molecule agonists, calcium flux assay in GnRHR-HEK293 cells (AID 1920063). Note: nearly all actives have a fitted effect of over 35% in size. An outline of the steps: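 Calcium-dye fluorescence, Ex/Em=480/540, recorded every 1 sec over 3 min after compound addition to GnRHR-HEK293 cells. Cells had been seeded 18 hours earlier and dye-loaded for 1 hour at 37 C. Fifteen concentrations, triplicates.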
Chain of Gonadotropin-releasing hormone receptor (Homo sapiens) (P30968 whole entry, looked up): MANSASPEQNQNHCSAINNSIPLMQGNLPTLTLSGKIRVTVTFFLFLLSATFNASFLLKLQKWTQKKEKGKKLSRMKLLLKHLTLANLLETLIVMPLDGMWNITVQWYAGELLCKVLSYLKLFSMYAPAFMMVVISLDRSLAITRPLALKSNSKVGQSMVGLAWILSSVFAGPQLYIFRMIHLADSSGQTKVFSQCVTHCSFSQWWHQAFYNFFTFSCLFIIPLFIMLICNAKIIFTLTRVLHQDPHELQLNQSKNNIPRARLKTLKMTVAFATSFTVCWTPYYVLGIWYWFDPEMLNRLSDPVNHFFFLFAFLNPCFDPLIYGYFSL

The target in assay [4] is KiSS-1 receptor (Homo sapiens) (UniProt Q969F8). In words: Human kisspeptin (KISS1R) small molecule agonists, calcium flux assay in KISS1R-HEK293 cells (AID 1920064; active = well fitted curve in the direction sought with a large enough effect in the repeat runs; an effect the other way counts as inactive or inconclusive). In short, it runs like this:
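Calcium flux read-out: kinetic fluorescence at Ex/Em=480/540, 1 s intervals over 3 min, after pin-tool compound addition to dye-loaded KISS1R-HEK293 cells. Fifteen concentrations, triplicates.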
(A change in cytosolic calcium serves as a functional read-out for many receptors and channels.)

The nature of assay [5]: G protein-coupled receptor (GPCR) small molecule agonists, calcium flux assay: HEK293 wild type cell line counter screen (AID 1920065). An outline of the steps: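 Agonist mode; 18 h seeding at 37 C, 1 h dye load at 37 C; compounds pinned from DMSO, ATP as positive control; kinetic fluorescence 480/540 nm, 3 min, 1 s reads; 15 concentrations, triplicate.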
The nature of assay [6]: p53 small molecule agonists, cell-based qHTS assay with human liver microsomes (AID 1963577).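 Note: p53 response element beta-lactamase reporter cells with liver microsomes plus NADPH.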 In short, it runs like this:
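In this qHTS, p53 response-element beta-lactamase cells receive test compound together with a microsome/NADPH activating system (0.5 mg/mL final each) and are incubated 16 h at 37 C before LiveBLAzer fluorescence detection.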

Assay [7] can be described thus: p53 small molecule agonists, cell-based qHTS assay with rat liver microsomes (AID 1963578). An outline of the steps: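 Agonist mode in p53RE-bla reporter cells, with compounds co-incubated 16 h at 37 C alongside 0.5 mg/mL rat liver microsomes and 0.5 mg/mL NADPH (final), followed by a 2 h LiveBLAzer detection step.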
Assay [8] in a line: p53 small molecule agonists, cell-based qHTS assay with human liver microsomes: qHTS cell viability counter screen (AID 1963579). Note: nearly all actives have a fitted effect of over 45% in size. An outline of the steps: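 Metabolically activated exposure: compounds, human liver microsomes and NADPH (0.5 mg/mL final apiece) were added to p53RE-bla cells seeded 5 h earlier, left 16 h at 37 C, and then assessed for viability by CellTiter-Glo luminescence.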

A short description of assay [9]: p53 small molecule agonists, cell-based qHTS assay with rat liver microsomes: qHTS cell viability counter screen (AID 1963580). Note: nearly all actives have a fitted effect of over 45% in size. An outline of the steps: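 Cytotoxicity counter screen: intracellular ATP measured by CellTiter-Glo luminescence in the same wells as the beta-lactamase reporter read, on HCT-116 p53RE-bla cells exposed 16 h at 37 C to compounds with rat liver microsomes and NADPH, each 0.5 mg/mL final.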

The nature of assay [10]: p53 small molecule agonists, cell-based qHTS assay: qHTS cell viability counter screen (AID 1963581). Note: nearly all actives have a fitted effect of over 45% in size. In short, it runs like this:
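Cytotoxicity read-out: ATP-based luminescence (CellTiter-Glo, 30 min RT) measured in the same wells as the p53 reporter assay, HCT-116 p53RE-bla cells, 16 h compound exposure at 37 C.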

Assay [11] in a line: p53 small molecule agonists, cell-based qHTS assay (AID 1963582; active = well fitted activation curve with a large enough effect in the signal ratio in the repeat runs, not every such curve was filed as active; the % refers to the signal ratio). An outline of the steps:
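Fluorescence intensity read-out of a beta-lactamase reporter under a p53 response element. Cells were exposed to DMSO-dissolved compounds for 16 h at 37 C, then developed with FRET substrate for 2 h at RT.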

Assay [12] deals with 5-hydroxytryptamine receptor 2A (Homo sapiens) (UniProt P28223). In words: 5-hydroxytryptamine receptor 2A (HTR2A) small molecule antagonists, cell-based qHTS assay (AID 1963586). Note: nearly all actives have a fitted effect of over 45% in size. An outline of the steps: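 CHO cells stably expressing human HTR2A were plated for 18 h at 37 C, then loaded with calcium dye for 1 h. Compounds were preincubated 5 min at room temperature before DOI (4 nM solution) was added. Kinetic fluorescence was read for 3 min.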
Chain of 5-hydroxytryptamine receptor 2A (Homo sapiens) (P28223 whole entry, looked up): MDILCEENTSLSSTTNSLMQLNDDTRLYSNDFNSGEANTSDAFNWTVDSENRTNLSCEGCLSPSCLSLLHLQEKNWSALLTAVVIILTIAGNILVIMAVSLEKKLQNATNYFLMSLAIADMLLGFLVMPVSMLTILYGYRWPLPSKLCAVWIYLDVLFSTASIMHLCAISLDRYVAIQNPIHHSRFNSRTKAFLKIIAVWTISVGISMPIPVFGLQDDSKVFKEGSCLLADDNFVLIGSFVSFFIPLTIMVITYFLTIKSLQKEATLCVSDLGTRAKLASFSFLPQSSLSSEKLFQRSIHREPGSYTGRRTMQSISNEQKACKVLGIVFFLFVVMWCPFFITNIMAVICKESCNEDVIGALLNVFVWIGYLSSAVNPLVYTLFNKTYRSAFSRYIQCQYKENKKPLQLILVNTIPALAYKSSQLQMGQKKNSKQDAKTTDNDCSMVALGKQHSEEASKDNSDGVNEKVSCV

Assay [13] shares this target. In words: 5-hydroxytryptamine receptor 2A (HTR2A) small molecule agonists, cell-based qHTS assay (AID 1963587). Note: nearly all actives have a fitted effect of over 30% in size. An outline of the steps:
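CHO cells stably expressing human HTR2A, plated 18 h, loaded with calcium dye 1 h at 37 C. Agonist mode: compounds added and intracellular calcium fluorescence recorded kinetically for 2 min at 1 sec intervals.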

The target of assay [14] is Muscarinic acetylcholine receptor M1 (Homo sapiens) (UniProt P11229). In words: Cholinergic receptor muscarinic 1 (CHRM1) small molecule antagonists, cell-based qHTS assay (AID 1963588). Note: nearly all actives have a fitted effect of over 40% in size. An outline of the steps: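 Compounds were tested at 15 concentrations in three independent runs. Dye-loaded CHRM1-CHO cells were exposed 5 min at room temperature before stimulation by acetylcholine added at 50nM. Intracellular calcium was read kinetically on FDSS for 3 min.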
Chain of Muscarinic acetylcholine receptor M1 (Homo sapiens) (P11229 whole entry, looked up): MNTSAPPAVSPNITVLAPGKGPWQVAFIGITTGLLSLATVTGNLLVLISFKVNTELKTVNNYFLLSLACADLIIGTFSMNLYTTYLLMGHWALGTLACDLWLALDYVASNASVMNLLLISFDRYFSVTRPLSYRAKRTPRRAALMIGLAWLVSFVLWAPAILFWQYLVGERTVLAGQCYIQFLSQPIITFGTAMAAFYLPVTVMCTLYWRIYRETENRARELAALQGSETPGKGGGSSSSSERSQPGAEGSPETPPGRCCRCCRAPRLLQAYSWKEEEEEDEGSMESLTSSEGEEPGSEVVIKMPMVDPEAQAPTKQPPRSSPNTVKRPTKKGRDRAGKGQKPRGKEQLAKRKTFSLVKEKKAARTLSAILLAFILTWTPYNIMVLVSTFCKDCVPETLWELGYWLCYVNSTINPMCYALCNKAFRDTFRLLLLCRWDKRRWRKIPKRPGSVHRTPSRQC

For assay [15], the target named is Beta-2 adrenergic receptor (Homo sapiens) (UniProt P07550). In words: Adrenergic beta2 receptor (ADRB2) small molecule antagonists, cell-based qHTS assay (AID 1963592). Note: series mostly up to about 92 µM; nearly all actives have a fitted effect of over 50% in size. An outline of the steps:
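Assay format: CHO-ADRB2 cells, 18-20hr seeding at 37C/5% CO2, then compound plus 1nM isoproterenol agonist mix for 0.5hr RT. Homogeneous time-resolved fluorescence cAMP detection after 1hr, expressed as 665/615 nm ratio.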

The target in assay [16] is D(2) dopamine receptor (Homo sapiens) (UniProt P14416). In words: Dopamine D2 receptor (DRD2) small molecule agonists, cell-based qHTS assay (AID 1963594). Note: nearly all actives have a fitted effect of over 35% in size. In short, it runs like this:
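HEK293 cells stably expressing human DRD2, pre-treated with PDE inhibitor Ro20-1724 (0.1 mM final) and compound 10 min at room temperature, then stimulated with NKH477 (200nM […]) for 30 min. cAMP read by HTRF (665/620 nm).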

Assay [17] has the same target. The assay can be described thus: Dopamine D2 receptor (DRD2) small molecule antagonists, cell-based qHTS assay (AID 1963595; active = well fitted inhibition curve with a large enough effect in the signal ratio in the repeat runs, with a control signal flat; the % refers to the signal ratio). An outline of the steps:
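Stable D2 receptor HEK293 line, 24 h after seeding. Compound preincubated 10 min, then quinpirole (12 nM) with forskolin analogue NKH477 (200 nM), 30 min, room temperature. Detection by time-resolved FRET of cAMP.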

Assay [18] in a line: cAMP Responsive Elements (CRE) small molecule agonists, cell-based qHTS assay (AID 1963590). In short, it runs like this: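 Beta-lactamase reporter readout: LiveBLAzer B/G FRET substrate, 2 h at room temperature, added after 3 h compound treatment of CRE-bla HEK 293T cells at 37 C/5% CO2.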
Assay [19] deals with Muscarinic acetylcholine receptor M1 (Homo sapiens) (UniProt P11229). The assay can be described thus: Cholinergic receptor muscarinic 1 (CHRM1) small molecule agonists, cell-based qHTS assay (AID 1963589). Note: nearly all actives have a fitted effect of over 35% in size. An outline of the steps:
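Calcium flux read-out: kinetic fluorescence at 1 sec intervals after pin-tool compound addition to dye-loaded CHRM1-CHO cells (human M1). Agonist mode; 15 concentrations tested in triplicate independent runs.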

A short description of assay [20]: cAMP Responsive Elements (CRE) small molecule antagonists, cell-based qHTS assay (AID 1963591; active = well fitted inhibition curve with a large enough effect in the signal ratio in the repeat runs, not every such curve was filed as active; the % refers to the signal ratio). An outline of the steps:
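HEK293T CRE-bla; 18 h preincubation; compound pin-transfer; NKH477 0.25 uM final, 3 h, 37 C; LiveBLAzer FRET substrate 2 h RT.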

This is an account of results in PubChem BioAssay (Tox21).

Values without a mark were called inactive. Inconclusive results are not listed. Active and inactive are the calls of the source. Unless noted, calls come from the whole dose curve.

Chain of Beta-2 adrenergic receptor (Homo sapiens) (P07550 whole entry, looked up): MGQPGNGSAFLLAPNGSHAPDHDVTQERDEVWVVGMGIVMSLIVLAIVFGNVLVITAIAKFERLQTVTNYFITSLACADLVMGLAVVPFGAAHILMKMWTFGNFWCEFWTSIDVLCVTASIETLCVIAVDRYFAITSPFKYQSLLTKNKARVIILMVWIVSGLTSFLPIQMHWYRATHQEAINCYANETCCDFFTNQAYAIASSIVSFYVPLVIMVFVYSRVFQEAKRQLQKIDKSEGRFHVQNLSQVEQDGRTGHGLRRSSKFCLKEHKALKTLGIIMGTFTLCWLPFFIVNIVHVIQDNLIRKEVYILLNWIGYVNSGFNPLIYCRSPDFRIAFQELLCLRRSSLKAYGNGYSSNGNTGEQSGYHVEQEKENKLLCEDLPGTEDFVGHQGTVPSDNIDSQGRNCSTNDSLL
Chain of KiSS-1 receptor (Homo sapiens) (Q969F8 whole entry, looked up): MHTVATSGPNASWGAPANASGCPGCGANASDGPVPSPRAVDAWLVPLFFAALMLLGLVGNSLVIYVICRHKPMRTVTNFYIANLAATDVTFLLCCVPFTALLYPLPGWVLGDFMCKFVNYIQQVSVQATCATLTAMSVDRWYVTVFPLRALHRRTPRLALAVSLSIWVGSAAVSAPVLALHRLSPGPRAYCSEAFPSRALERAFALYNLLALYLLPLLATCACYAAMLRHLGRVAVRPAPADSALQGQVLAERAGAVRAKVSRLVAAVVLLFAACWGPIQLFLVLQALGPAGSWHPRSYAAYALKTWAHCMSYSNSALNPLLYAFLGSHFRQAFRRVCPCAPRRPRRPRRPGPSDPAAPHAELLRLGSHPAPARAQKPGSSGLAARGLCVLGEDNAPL
Chain of D(2) dopamine receptor (Homo sapiens) (P14416 whole entry, looked up): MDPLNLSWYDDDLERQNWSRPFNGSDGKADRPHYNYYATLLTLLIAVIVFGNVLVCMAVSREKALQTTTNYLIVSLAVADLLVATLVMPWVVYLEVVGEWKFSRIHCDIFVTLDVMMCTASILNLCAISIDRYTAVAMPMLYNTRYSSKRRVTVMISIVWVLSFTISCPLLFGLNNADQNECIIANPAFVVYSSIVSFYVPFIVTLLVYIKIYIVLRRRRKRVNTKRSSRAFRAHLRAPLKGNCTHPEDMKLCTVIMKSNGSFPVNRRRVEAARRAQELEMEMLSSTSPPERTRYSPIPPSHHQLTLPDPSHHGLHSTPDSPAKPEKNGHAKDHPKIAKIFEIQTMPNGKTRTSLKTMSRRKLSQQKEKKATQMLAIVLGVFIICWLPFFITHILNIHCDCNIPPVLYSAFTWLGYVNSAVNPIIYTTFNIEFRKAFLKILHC

On to `CCCCCCCCCC=O`, for which the Potency result in [1], in assay [2], in assay [3], in assay [6], in assay [7] and in [8] was “inactive” throughout. The Potency result in assay [9], in assay [10], in assay [11], in [12], in assay [13] and in assay [14] was “inactive” each time. Also, the Potency entry in [15], in [16] and in [17] was “inactive” each time. For the same molecule, the result in assay [4] and in assay [5] was inactive.
Regarding `CCCCC/C=C/CC(=O)OC`, the Potency entry in [1], in [2], in [3], in assay [6], in [7] and in assay [8] was “inactive” in each case. Moreover, the Potency entry in assay [9], in assay [10], in assay [11], in assay [12], in assay [13] and in assay [14] was “inactive” each time. Moreover, the Potency entry in assay [18], in assay [15], in [16] and in assay [17] was “inactive” in each case. For the same molecule, the result in assay [4] and in [5] was inactive.
Consider `COc1ccc2sc(C(=O)Nc3nnn[nH]3)c(OC(C)C)c2c1`, for which the Potency in assay [1] is 27.2 µM (active); in [2] it was 24.2 µM (active). Besides, the Potency entry in assay [3], in assay [6], in assay [7], in assay [8], in assay [9] and in [10] was “inactive” in each case. Besides, the Potency entry in [11], in [12], in [13], in [14], in assay [19] and in assay [17] was “inactive” in each case. The result in [4] and in [5] was inactive.
Consider `CCCCOC(=O)C(C)Oc1ccc(Oc2ccc(C(F)(F)F)cn2)cc1` (stereo unspecified), for which the Potency entry in [1], in assay [2], in assay [3], in [6], in assay [7] and in assay [8] was “inactive” throughout. The Potency entry in assay [9], in [10], in assay [11], in assay [12], in [13] and in assay [19] was “inactive” in each case. Further, the Potency entry in [18], in [20], in assay [15] and in assay [17] was “inactive” in each case. The outcome in [4] and in assay [5] was inactive.
On to `O=C1CCCCCCCCCCOCCCCO1`, for which the Potency entry in assay [1], in assay [3], in [6], in assay [7], in assay [8] and in assay [9] was “inactive” throughout. In addition, the Potency result in [10], in [11], in assay [12], in assay [13], in [19] and in assay [18] was “inactive” in each case. Further, the Potency entry in assay [20], in [15], in [16] and in [17] was “inactive” each time. The Potency in assay [2] was 30.6 µM (active). The result in [4] and in [5] was inactive.
With `Cc1ccccc1CCO`, the Potency entry in assay [1], in assay [2], in assay [3], in assay [6], in [7] and in assay [8] was “inactive” throughout. The Potency entry in [9], in assay [10], in assay [11], in [12], in assay [13] and in assay [19] was “inactive” each time. Also, the Potency result in assay [18], in [20], in [15], in assay [16] and in [17] was “inactive” throughout. The outcome in assay [4] and in [5] was inactive.
Regarding `C[C@H](O)C(=O)Nc1c(I)c(C(=O)NC(CO)CO)c(I)c(C(=O)NC(CO)CO)c1I`, the Potency entry in assay [1], in assay [2], in assay [3], in assay [6], in [7] and in [8] was “inactive” in each case. Also, the Potency result in [9], in assay [10], in [11], in assay [12], in assay [13] and in assay [14] was “inactive” in each case. The Potency result in [18], in assay [20], in [15], in assay [16] and in [17] was “inactive” throughout. Moreover, the outcome in assay [4] and in [5] was inactive.
